Key:
HCI01 = cells of a triple-negative basal-like breast cancer xenograft; experiment: cell viability of combination (% of vehicle); higher = less cytotoxic; conditions: 1 µM; 72 h; partner dose: 10 nM
Method: (§1)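 PDX cells were treated for 72 h with each drug at 1 µM plus carfilzomib (10 nM; 100 nM for WHIM2). Luciferase viability is expressed as percent of vehicle.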

UCD52 = cells of a triple-negative basal-like breast cancer xenograft; experiment: as above; conditions: 1 µM; 72 h; partner dose: 10 nM
Method: as §1

SMILES | cell viability of combination (HCI01) | cell viability of combination (UCD52)
COC1=C(OC)C(=O)C(CCCCCCCCCCO)=C(C)C1=O [Idebenone] + CC(C)C[C@H](NC(=O)[C@H](CCc1ccccc1)NC(=O)CN1CCOCC1)C(=O)N[C@@H](Cc1ccccc1)C(=O)N[C@@H](CC(C)C)C(=O)[C@@]1(C)CO1 [Carfilzomib] | 82.8 | 62
COc1cc2nccc(Oc3ccc(NC(=O)C4(C(=O)Nc5ccc(F)cc5)CC4)cc3)c2cc1OC.O=C(O)CC(O)C(=O)O [Cabozantinib malate (XL184)] + CC(C)C[C@H](NC(=O)[C@H](CCc1ccccc1)NC(=O)CN1CCOCC1)C(=O)N[C@@H](Cc1ccccc1)C(=O)N[C@@H](CC(C)C)C(=O)[C@@]1(C)CO1 [Carfilzomib] | 77 | 57.2
CNC(=O)c1cc(Oc2ccc(NC(=O)Nc3ccc(Cl)c(C(F)(F)F)c3)cc2)ccn1 [Sorafenib] + CC(C)C[C@H](NC(=O)[C@H](CCc1ccccc1)NC(=O)CN1CCOCC1)C(=O)N[C@@H](Cc1ccccc1)C(=O)N[C@@H](CC(C)C)C(=O)[C@@]1(C)CO1 [Carfilzomib] | 69 | 49
CC(C)N=c1cc2n(-c3ccc(Cl)cc3)c3ccccc3nc-2cc1Nc1ccc(Cl)cc1 [Clofazimine] + CC(C)C[C@H](NC(=O)[C@H](CCc1ccccc1)NC(=O)CN1CCOCC1)C(=O)N[C@@H](Cc1ccccc1)C(=O)N[C@@H](CC(C)C)C(=O)[C@@]1(C)CO1 [Carfilzomib] | 71.9 | 62.7
COC(=O)C1=C(C)NC(C)=C(C(=O)OC2CCCN(Cc3ccccc3)C2)C1c1cccc([N+](=O)[O-])c1.Cl (centres undefined) [Benidipine HCl] + CC(C)C[C@H](NC(=O)[C@H](CCc1ccccc1)NC(=O)CN1CCOCC1)C(=O)N[C@@H](Cc1ccccc1)C(=O)N[C@@H](CC(C)C)C(=O)[C@@]1(C)CO1 [Carfilzomib] | 106 | 57.7
CCCCCCCCCCCCCCCCOP(=O)([O-])OCC[N+](C)(C)C [Miltefosine] + CC(C)C[C@H](NC(=O)[C@H](CCc1ccccc1)NC(=O)CN1CCOCC1)C(=O)N[C@@H](Cc1ccccc1)C(=O)N[C@@H](CC(C)C)C(=O)[C@@]1(C)CO1 [Carfilzomib] | 75.2 | 71.6
COc1cc2ncnc(Nc3ccc(F)c(Cl)c3)c2cc1NC(=O)C=CCN1CCCCC1 + CC(C)C[C@H](NC(=O)[C@H](CCc1ccccc1)NC(=O)CN1CCOCC1)C(=O)N[C@@H](Cc1ccccc1)C(=O)N[C@@H](CC(C)C)C(=O)[C@@]1(C)CO1 [Carfilzomib] | 68.1 | 34.1
CNCCCC12CCC(c3ccccc31)c1ccccc12.Cl [Maprotiline HCl] + CC(C)C[C@H](NC(=O)[C@H](CCc1ccccc1)NC(=O)CN1CCOCC1)C(=O)N[C@@H](Cc1ccccc1)C(=O)N[C@@H](CC(C)C)C(=O)[C@@]1(C)CO1 [Carfilzomib] | 76.5 | 55.5
CC(C)C1=CC(=C2NNC(=O)N2c2ccc3c(ccn3C)c2)C(=O)C=C1O [Ganetespib (STA-9090)] + CC(C)C[C@H](NC(=O)[C@H](CCc1ccccc1)NC(=O)CN1CCOCC1)C(=O)N[C@@H](Cc1ccccc1)C(=O)N[C@@H](CC(C)C)C(=O)[C@@]1(C)CO1 [Carfilzomib] | 66.1 | 58.6
CCOC(=O)C1=C(COCCN)NC(C)=C(C(=O)OC)C1c1ccccc1Cl (centres undefined) [Amlodipine] + CC(C)C[C@H](NC(=O)[C@H](CCc1ccccc1)NC(=O)CN1CCOCC1)C(=O)N[C@@H](Cc1ccccc1)C(=O)N[C@@H](CC(C)C)C(=O)[C@@]1(C)CO1 [Carfilzomib] | 113 | 62.5
CC(C)CC(NC(=O)C(CCc1ccccc1)NC(=O)CN1CCOCC1)C(=O)NC(Cc1ccccc1)C(=O)NC(CC(C)C)C(=O)C1(C)CO1 (centres undefined) [Carfilzomib (PR-171)] + CC(C)C[C@H](NC(=O)[C@H](CCc1ccccc1)NC(=O)CN1CCOCC1)C(=O)N[C@@H](Cc1ccccc1)C(=O)N[C@@H](CC(C)C)C(=O)[C@@]1(C)CO1 [Carfilzomib] | 31 | 14.2
CCCCCCCCCCCC1=C(O)C(=O)C=C(O)C1=O [Embelin] + CC(C)C[C@H](NC(=O)[C@H](CCc1ccccc1)NC(=O)CN1CCOCC1)C(=O)N[C@@H](Cc1ccccc1)C(=O)N[C@@H](CC(C)C)C(=O)[C@@]1(C)CO1 [Carfilzomib] | 71.1 | 55.5
